# Test results from PubChem BioAssay (Tox21).
# A number with no mark means an inactive call. Results filed as inconclusive are left out. Entries that show only a call come without a potency. The source made the active and inactive calls. Unless noted, calls follow the shape of the dose curve; as a rule, active = well fitted curve in the direction sought with a large enough effect in the repeat runs; inconclusive = weak or mixed curves; inactive = no such curve, though single readings can be large; an effect the other way counts as inactive or inconclusive.
# Experiments:
# [1] = qHTS assay to identify small molecule antagonists of the glucocorticoid receptor (GR) signaling pathway - cell viability counter screen (AID 720693); also: nearly all actives have a fitted effect of over 55% in size
# [2] = qHTS assay to identify small molecule antagonists of the androgen receptor (AR) signaling pathway - cell viability counter screen (AID 743033; also: nearly all actives have a fitted effect of over 45% in size)
# [3] = qHTS assay to identify small molecule antagonists of the androgen receptor (AR) signaling pathway using the MDA cell line - cell viability counter screen (AID 743041; also: nearly all actives have a fitted effect of over 45% in size)
# Summary of the method: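 Compound exposure lasted 16 h at 37C in MDA-kb2 AR-luc cells stimulated with R1881. Protease-based CellTiter-Fluor reagent was applied for the final 30 min and fluorescence measured.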
# [4] = qHTS assay to identify small molecule antagonists of the thyroid receptor (TR) signaling pathway - cell viability counter screen (AID 743064); also: nearly all actives have a fitted effect of over 50% in size; also: potency is read from the fitted curve at half-maximal effect
# Summary of the method: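 In rat pituitary GH3.TRE-Luc reporter cells co-exposed to compound and 1 nM T3 for 23.5 h, cytotoxicity was assessed with CellTiter-Fluor in the same wells, read by fluorescence.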
# [5] = qHTS assay to identify small molecule antagonists of the thyroid receptor (TR) signaling pathway (AID 743065); also: series mostly up to about 70 µM; nearly all actives have a fitted effect of over 55% in size
# Summary of the method: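 GH3.TRE-Luc rat pituitary cells (two TREs driving luciferase) were dosed with compound, then stimulated with 1 nM T3 (final) for 23.5 h at 37 C. ONE-Glo luminescence was the read-out, with CellTiter-Fluor fluorescence as the cytotoxicity counter-screen.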
# [6] = system: thyroid hormone receptor (rat, GH3 cells); assay: qHTS assay to identify small molecule agonists of the thyroid receptor (TR) signaling pathway (AID 743066; calls by dose curve)
# [7] = qHTS assay to identify small molecule antagonists of the estrogen receptor alpha (ER-alpha) signaling pathway - cell viability counter screen (AID 743074; calls by dose curve; also: nearly all actives have a fitted effect of over 45% in size)
# [8] = target: Estrogen receptor (Homo sapiens) (UniProt P03372); assay: qHTS assay to identify small molecule agonists of the estrogen receptor alpha (ER-alpha) signaling pathway (AID 743075; calls by dose curve)
# Estrogen receptor (Homo sapiens), sequence (P03372 whole entry, looked up): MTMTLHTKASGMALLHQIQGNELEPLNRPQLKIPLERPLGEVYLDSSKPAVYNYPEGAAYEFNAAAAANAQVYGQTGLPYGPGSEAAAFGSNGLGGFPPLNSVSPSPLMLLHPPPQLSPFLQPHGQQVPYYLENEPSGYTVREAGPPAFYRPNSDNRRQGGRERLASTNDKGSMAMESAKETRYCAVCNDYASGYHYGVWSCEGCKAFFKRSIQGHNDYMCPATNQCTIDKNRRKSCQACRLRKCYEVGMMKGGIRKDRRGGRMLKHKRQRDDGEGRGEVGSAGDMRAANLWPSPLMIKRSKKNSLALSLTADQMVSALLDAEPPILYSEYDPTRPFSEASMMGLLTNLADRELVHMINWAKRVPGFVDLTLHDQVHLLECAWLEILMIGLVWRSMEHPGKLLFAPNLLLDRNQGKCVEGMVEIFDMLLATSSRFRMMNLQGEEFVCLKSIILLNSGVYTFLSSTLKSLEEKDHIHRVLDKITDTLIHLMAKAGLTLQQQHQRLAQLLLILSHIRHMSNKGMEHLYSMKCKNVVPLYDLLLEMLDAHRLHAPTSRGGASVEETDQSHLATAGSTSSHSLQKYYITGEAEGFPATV
# [9] = target: Estrogen receptor (Homo sapiens) (UniProt P03372); assay: qHTS assay to identify small molecule agonists of the estrogen receptor alpha (ER-alpha) signaling pathway using the BG1 cell line (AID 743079); also: nearly all actives have a fitted effect of over 20% in size
# [10] = qHTS assay to identify small molecule antagonists of the estrogen receptor alpha (ER-alpha) signaling pathway using the BG1 cell line - cell viability counter screen (AID 743081);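 also: compound given together with 17beta-estradiol as the ER stimulus; series mostly up to about 70 µM; nearly all actives have a fitted effect of over 45% in size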
# Aromatase (Homo sapiens) = Aromatase (Homo sapiens) (UniProt P11511); assay: qHTS assay to identify aromatase inhibitors (AID 743083); also: series mostly up to about 70 µM; nearly all actives have a fitted effect of over 55% in size
# Aromatase (Homo sapiens), sequence (P11511 whole entry, looked up): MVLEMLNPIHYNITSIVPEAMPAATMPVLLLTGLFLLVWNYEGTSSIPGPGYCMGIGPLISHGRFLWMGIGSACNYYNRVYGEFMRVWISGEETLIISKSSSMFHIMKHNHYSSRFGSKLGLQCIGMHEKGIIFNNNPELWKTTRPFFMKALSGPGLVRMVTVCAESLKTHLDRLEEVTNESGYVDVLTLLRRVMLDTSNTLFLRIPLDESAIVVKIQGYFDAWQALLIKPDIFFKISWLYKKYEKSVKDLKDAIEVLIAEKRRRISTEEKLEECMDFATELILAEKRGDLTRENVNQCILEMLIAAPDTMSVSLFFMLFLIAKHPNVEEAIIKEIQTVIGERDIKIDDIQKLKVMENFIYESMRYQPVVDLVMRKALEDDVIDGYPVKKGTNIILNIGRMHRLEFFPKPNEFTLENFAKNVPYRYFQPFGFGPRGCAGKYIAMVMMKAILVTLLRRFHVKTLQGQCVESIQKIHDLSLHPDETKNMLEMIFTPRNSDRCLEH
# [11] = qHTS assay to identify small molecule antagonists of the estrogen receptor alpha (ER-alpha) signaling pathway using the BG1 cell line (AID 743080; calls by dose curve;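 also: BG1 cells stimulated with 17beta-estradiol alongside compound; series mostly up to about 70 µM; nearly all actives have a fitted effect of over 25% in size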)
# Summary of the method: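 Readout is ONE-Glo luminescence, taken 30 min at room temperature after reagent addition, preceded by a CellTiter-Fluor viability read; BG1-Luc-4E2 cells had received compound and 17beta-estradiol for 21.5 h at 37 C.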
# [12] = qHTS assay for identifying genotoxic compounds that show differential cytotoxicity against isogenic chicken DT40 cell lines with known DNA damage response pathways - wild type cell line (AID 743012); also: nearly all actives have a fitted effect of over 60% in size; also: potency is read from the fitted curve at half-maximal effect
# Summary of the method: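 CellTiter-Glo luminescence readout of viability in wild type DT40 cells after 40 h compound exposure at 37 C/5% CO2; 300 cells/well; reagent incubated 30 min at room temperature before reading.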
# [13] = qHTS assay for identifying genotoxic compounds that show differential cytotoxicity against isogenic chicken DT40 cell lines with known DNA damage response pathways - Rev3 mutant cell line (AID 743014); also: nearly all actives have a fitted effect of over 55% in size; also: potency is read from the fitted curve at half-maximal effect
# [14] = qHTS assay for identifying genotoxic compounds that show differential cytotoxicity against isogenic chicken DT40 cell lines with known DNA damage response pathways - Rad54/Ku70 mutant cell line (AID 743015); also: nearly all actives have a fitted effect of over 60% in size; also: potency is read from the fitted curve at half-maximal effect
# [15] = target: Estrogen receptor (Homo sapiens) (UniProt P03372); assay: qHTS assay to identify small molecule antagonists of the estrogen receptor alpha (ER-alpha) signaling pathway (AID 743069; active = well fitted curve in the direction sought with a large enough effect in the signal ratio in the repeat runs, not every such curve was filed as active; the % refers to the signal ratio)
# Summary of the method: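 In this cell-based reporter format, GripTite HEK293 cells harbouring ER-alpha-UAS-bla were grown overnight with 2% charcoal-stripped FBS, dosed with DMSO-dissolved compounds, then challenged with 17beta-estradiol. After 18 hr at 37C, beta-lactamase activity was detected by FRET fluorescence.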
# [16] = target: Androgen receptor (Homo sapiens) (UniProt P10275); assay: qHTS assay to identify small molecule antagonists of the androgen receptor (AR) signaling pathway (AID 743035; active = well fitted inhibition curve with a large enough effect in the signal ratio in the repeat runs, not every such curve was filed as active; the % refers to the signal ratio)
# Androgen receptor (Homo sapiens), sequence (P10275 whole entry, looked up): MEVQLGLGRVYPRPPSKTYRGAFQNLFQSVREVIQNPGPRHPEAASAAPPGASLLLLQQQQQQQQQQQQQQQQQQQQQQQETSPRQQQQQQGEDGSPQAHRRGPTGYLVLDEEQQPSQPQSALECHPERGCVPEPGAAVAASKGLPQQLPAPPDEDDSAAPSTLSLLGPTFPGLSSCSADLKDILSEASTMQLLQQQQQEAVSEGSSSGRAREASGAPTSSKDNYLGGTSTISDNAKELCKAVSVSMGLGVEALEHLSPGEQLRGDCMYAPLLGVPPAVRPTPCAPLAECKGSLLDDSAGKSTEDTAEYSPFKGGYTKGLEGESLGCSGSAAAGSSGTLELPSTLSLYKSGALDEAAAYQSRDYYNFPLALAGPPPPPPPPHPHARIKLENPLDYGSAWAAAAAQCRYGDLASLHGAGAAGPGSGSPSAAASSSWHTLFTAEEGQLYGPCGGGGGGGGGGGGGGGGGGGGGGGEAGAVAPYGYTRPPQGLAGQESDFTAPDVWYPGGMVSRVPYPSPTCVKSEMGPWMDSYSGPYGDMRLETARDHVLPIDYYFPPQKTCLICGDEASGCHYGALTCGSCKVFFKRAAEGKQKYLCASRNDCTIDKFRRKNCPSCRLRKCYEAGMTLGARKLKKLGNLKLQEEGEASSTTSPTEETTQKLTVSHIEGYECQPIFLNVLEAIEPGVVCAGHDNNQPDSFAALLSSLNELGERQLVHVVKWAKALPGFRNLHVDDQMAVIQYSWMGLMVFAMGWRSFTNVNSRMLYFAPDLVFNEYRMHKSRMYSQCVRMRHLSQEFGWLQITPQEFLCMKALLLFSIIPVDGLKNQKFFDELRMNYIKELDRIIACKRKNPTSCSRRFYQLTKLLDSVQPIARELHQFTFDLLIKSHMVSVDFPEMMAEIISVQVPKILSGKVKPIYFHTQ
# Summary of the method: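 AR-bla HEK293 reporter cells; 4 h settle at 37C/5% CO2; compound + R1881 agonist, 16 h at 37C; LiveBLAzer B/G FRET substrate 2 h RT; fluorescence intensity read. qHTS format.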
# [17] = target: Androgen receptor (Homo sapiens) (UniProt P10275); assay: qHTS assay to identify small molecule agonists of the androgen receptor (AR) signaling pathway using the MDA cell line (AID 743040; also: nearly all actives have a fitted effect of over 20% in size)
# Summary of the method: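 Testing was done with the MDA-kb2 AR-luc line, a human breast carcinoma stably transfected with MMTV-luciferase containing AR and GR response elements. Cells were exposed 16 h at 37C before ONE-Glo luminescence detection.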
# [18] = target: Androgen receptor (Homo sapiens) (UniProt P10275); assay: qHTS assay to identify small molecule antagonists of the androgen receptor (AR) signaling pathway using the MDA cell line (AID 743042; also: nearly all actives have a fitted effect of over 55% in size)
# Summary of the method: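 MDA-kb2 breast carcinoma cells carrying MMTV-luciferase (AR/GR responsive) were co-treated with compounds and the agonist R1881 for 16 h at 37C. Inhibition read as ONE-Glo luminescence; CellTiter-Fluor fluorescence measured in parallel for cytotoxicity.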
# [19] = target: Androgen receptor (Homo sapiens) (UniProt P10275); assay: qHTS assay to identify small molecule agonists of the androgen receptor (AR) signaling pathway (AID 743036; active = well fitted activation curve with a large enough effect in the signal ratio in the repeat runs, with a control signal flat, not every such curve was filed as active; the % refers to the signal ratio)
# Summary of the method: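 Cell-based FRET reporter assay: HEK293 line with a UAS-beta-lactamase construct, compounds added in DMSO, 16 h exposure at 37C, then 2 h substrate step at room temperature and fluorescence intensity read.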
Structure (SMILES),outcome [1],outcome [2],Potency [3],Potency [4],Potency [5],Potency [6],outcome [7],Potency [8],Potency [9],outcome [10],Potency (Aromatase (Homo sapiens)),Potency [11],Potency [12],Potency [13],Potency [14],Potency [15],Potency [16],Potency [17],outcome [18],outcome [19]
CCOC(=O)Cn1c(=O)sc2cccc(Cl)c21,inactive,inactive,inactive,inactive,inactive,inactive,inactive,inactive,inactive,inactive,inactive,,,,,,,,,
CCn1cc(C(=O)O)c(=O)c2cc(F)c(N3CCN(C)CC3)cc21,inactive,inactive,inactive,inactive,inactive,inactive,inactive,inactive,inactive,inactive,inactive,inactive,,,,,,,,
CCCCCCCCCCCl,,inactive,inactive,inactive,inactive,inactive,inactive,inactive,inactive,inactive,inactive,inactive,inactive,inactive,inactive,inactive,,,,
O=Cc1ccccc1[N+](=O)[O-],inactive,inactive,inactive,inactive,inactive,inactive,inactive,inactive,inactive,inactive,inactive,inactive,,,,inactive,,,,
CO[Si](OC)(OC)OC,inactive,inactive,inactive,,,inactive,inactive,,,inactive,inactive,,,,,,,,,
CC(=O)CCc1ccc(O)cc1,inactive,inactive,inactive,inactive,inactive,inactive,inactive,inactive,inactive,inactive,inactive,inactive,,inactive,,inactive,,,,
C=C(C)C(=O)NCCC[N+](C)(C)C,inactive,inactive,inactive,inactive,inactive,inactive,,inactive,inactive,inactive,inactive,inactive,,inactive,inactive,inactive,,,,
CCCCCCCCN(C)CCCCCCCC,inactive,inactive,inactive,inactive,inactive,inactive,inactive,inactive,inactive,inactive,inactive,inactive,,,,inactive,inactive,inactive,inactive,
CCC(=O)/C=C/c1ccc(OC)cc1,inactive,inactive,inactive,inactive,,inactive,,inactive,inactive,inactive,inactive,inactive,,,54.5 µM (active),inactive,,,,
CC(C)CCOC(=O)CC(C)C,inactive,inactive,inactive,,inactive,inactive,inactive,inactive,inactive,inactive,inactive,inactive,,inactive,inactive,inactive,,,,
NC(=O)c1ncn([C@@H]2O[C@H](CO)[C@@H](O)[C@H]2O)c1N,inactive,inactive,inactive,,inactive,inactive,inactive,inactive,inactive,inactive,inactive,,,,inactive,inactive,,,,
N[C@@H](CS)C(=O)O,,inactive,inactive,inactive,inactive,inactive,inactive,,,inactive,inactive,,inactive,inactive,inactive,,,,,
C=CCOc1nc(OCC=C)nc(OCC=C)n1,inactive,inactive,,inactive,inactive,inactive,inactive,,,inactive,inactive,,,,,,,,,
CO[Si](CCCNCCC[Si](OC)(OC)OC)(OC)OC,,inactive,inactive,inactive,inactive,inactive,inactive,inactive,inactive,inactive,inactive,inactive,inactive,inactive,inactive,inactive,,,,
c1ccc2cnncc2c1,inactive,inactive,inactive,,inactive,inactive,inactive,inactive,inactive,inactive,inactive,,,inactive,inactive,inactive,,,,
C1COCCO1,,inactive,inactive,,inactive,inactive,inactive,inactive,inactive,inactive,inactive,,inactive,inactive,inactive,inactive,inactive,inactive,inactive,inactive
OCCN1C[C@H](O)[C@@H](O)[C@H](O)[C@H]1CO,,inactive,inactive,inactive,inactive,inactive,inactive,inactive,inactive,inactive,inactive,inactive,inactive,inactive,inactive,inactive,inactive,inactive,inactive,inactive
Cc1ccc(N)cc1[N+](=O)[O-],,inactive,inactive,inactive,inactive,inactive,inactive,,,inactive,,,inactive,inactive,inactive,,inactive,inactive,inactive,inactive
Nc1ccn(C2CO[C@H](CO)O2)c(=O)n1 (some centres not stated),inactive,inactive,inactive,,inactive,inactive,inactive,inactive,inactive,inactive,inactive,,,,,inactive,,,,
O=C(O)CCNC(=O)c1ccc(N=Nc2ccc(O)c(C(=O)O)c2)cc1,,inactive,inactive,inactive,inactive,inactive,inactive,inactive,inactive,,inactive,inactive,inactive,inactive,inactive,inactive,,,,
CCN1CCCC(OC(=O)C(c2ccccc2)c2ccccc2)C1 (configuration not stated),inactive,inactive,inactive,12.7 µM (active),,inactive,inactive,inactive,inactive,,inactive,inactive,,,,inactive,,,,
CCCCCCOC(=O)c1ccccc1O,inactive,inactive,inactive,inactive,inactive,inactive,inactive,inactive,,inactive,inactive,inactive,,27.3 µM (active),inactive,inactive,inactive,inactive,inactive,
NS(=O)(=O)c1cc2c(cc1Cl)NC(CSCc1ccccc1)=NS2(=O)=O,,,inactive,,inactive,inactive,inactive,inactive,inactive,inactive,inactive,,inactive,,,inactive,,,,
Nc1[nH]c(=O)ncc1F,,inactive,inactive,,,,inactive,inactive,inactive,inactive,inactive,inactive,inactive,inactive,inactive,inactive,,,,
C1=C\CC/C=C\CC/C=C\CC/1,,inactive,inactive,inactive,inactive,inactive,inactive,,,inactive,inactive,,inactive,inactive,,,,,,
COC[C@H](c1ccc(C(F)(F)F)cc1)N1CCN(C2(C)CCN(C(=O)c3c(C)ncnc3C)CC2)C[C@H]1C,,inactive,inactive,inactive,inactive,inactive,inactive,inactive,inactive,,,inactive,29.8 µM (active),,inactive,inactive,,,,
COC(=O)CCCCCCCCC(=O)OC,,inactive,inactive,inactive,inactive,inactive,inactive,inactive,inactive,inactive,inactive,,inactive,inactive,,inactive,,,,
